As usually defined, the Kd is the equilibrium constant for the complex coming apart. A low value points to a tighter complex.

In the assay the target is T1, Eip93f (Drosophila melanogaster, UniProt Q9VD60 752-830).
T1 sequence: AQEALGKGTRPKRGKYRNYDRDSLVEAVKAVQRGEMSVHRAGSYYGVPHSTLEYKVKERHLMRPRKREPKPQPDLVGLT
The assay can be described thus: FP; 33 mM phosphate pH 7.0, 90 mM NaCl, 0.01% Tween 20, 0.1 mM DTT, 0.5% agarose; room temperature. Particulars: tags: N-GST (pGEX-6P-1, kept); dsDNA, one strand shown.
Turning to CATAGCCGACAATCG, the binding signal is 20.2 Kd / Kd of best base at the position.

Turning to CATAGCCGAAATTCG, the binding signal was 1.52 Kd / Kd of best base at the position.

Turning to CATAGCCGAAAATGG, the binding signal is 1.42 Kd / Kd of best base at the position.

With CATAGCAGAAAATCG, the binding signal is 23.3 Kd / Kd of best base at the position.

With CATAGCCGAACATCG, the binding signal was 5.65 Kd / Kd of best base at the position.

In the case of CATAGCCGAATATCG, the binding signal is 2.21 Kd / Kd of best base at the position.

With CATAGTCGAAAATCG, the binding signal was 1.92 Kd / Kd of best base at the position.

Take CATAGCCGAAGATCG: the binding signal is 9.46 Kd / Kd of best base at the position.

With CATAGCCGAAAAGCG, the binding signal was 1.89 Kd / Kd of best base at the position.

Consider CATAGCCGATAATCG, for which the binding signal is 12.1 Kd / Kd of best base at the position.

For the sequence TATAGCCGAAAATCG, the binding signal is 1.35 Kd / Kd of best base at the position.

Consider CATACCCGAAAATCG, for which the binding signal is 1.36 Kd / Kd of best base at the position.

Take CATAGCCGGAAATCG: the binding signal is 7 Kd / Kd of best base at the position.

As to GATAGCCGAAAATCG, the binding signal is 1.29 Kd / Kd of best base at the position.

On to CCTAGCCGAAAATCG, for which the binding signal was 1.59 Kd / Kd of best base at the position.

In the case of CTTAGCCGAAAATCG, the binding signal is 1.14 Kd / Kd of best base at the position.

As for CAGAGCCGAAAATCG, the binding signal was 1.49 Kd / Kd of best base at the position.

CATAGCCGAAAATCT: the binding signal is 1.07 Kd / Kd of best base at the position.

With CATATCCGAAAATCG, the binding signal is 1.8 Kd / Kd of best base at the position.

For the sequence CATAGCCGAAAGTCG, the binding signal is 2.41 Kd / Kd of best base at the position.

Take CATAGCCGAAAATCA: the binding signal is 1.07 Kd / Kd of best base at the position.

As for CATAGACGAAAATCG, the binding signal was 3.01 Kd / Kd of best base at the position.

On to CATAGCTGAAAATCG, for which the binding signal was 4.47 Kd / Kd of best base at the position.

Consider CATCGCCGAAAATCG, for which the binding signal is 2.02 Kd / Kd of best base at the position.

Take CATAGCCGAAACTCG: the binding signal is 2.54 Kd / Kd of best base at the position.

For CATAGCCGAAAATTG, the binding signal was 1.35 Kd / Kd of best base at the position.

In the case of AATAGCCGAAAATCG, the binding signal was 1.22 Kd / Kd of best base at the position.

The sequence CATAGCCGAAAATCG had a Kd of about 14.5 nM.

On to CATAGCCGAGAATCG, for which the binding signal is 22.5 Kd / Kd of best base at the position.

For the sequence CATTGCCGAAAATCG, the binding signal is 1.02 Kd / Kd of best base at the position.

As to CGTAGCCGAAAATCG, the binding signal was 1.39 Kd / Kd of best base at the position.

As to CATAGCCAAAAATCG, the binding signal was 1.28 Kd / Kd of best base at the position.

For CATGGCCGAAAATCG, the binding signal is 1.39 Kd / Kd of best base at the position.

Regarding CATAGCCGAAAAACG, the binding signal is 1.54 Kd / Kd of best base at the position.

For CATAGCCGCAAATCG, the binding signal was 20 Kd / Kd of best base at the position.

Take CATAGCCGTAAATCG: the binding signal was 13.1 Kd / Kd of best base at the position.

As to CATAGCGGAAAATCG, the binding signal was 16.4 Kd / Kd of best base at the position.

As to CATAGCCGAAAACCG, the binding signal is 1.78 Kd / Kd of best base at the position.

On to CATAGCCGAAAATAG, for which the binding signal was 1.65 Kd / Kd of best base at the position.

Turning to CATAGCCTAAAATCG, the binding signal was 1.82 Kd / Kd of best base at the position.

Source of the values: PMC5913336, “True equilibrium measurement of transcription factor-DNA binding affinities using automated polarization microscopy”.
